# Tests used:
# [1] = biological target: T1, Ephrin type-B receptor 2 (Homo sapiens) (UniProt P29323); conditions: at 1 µM
# T1 sequence (whole entry): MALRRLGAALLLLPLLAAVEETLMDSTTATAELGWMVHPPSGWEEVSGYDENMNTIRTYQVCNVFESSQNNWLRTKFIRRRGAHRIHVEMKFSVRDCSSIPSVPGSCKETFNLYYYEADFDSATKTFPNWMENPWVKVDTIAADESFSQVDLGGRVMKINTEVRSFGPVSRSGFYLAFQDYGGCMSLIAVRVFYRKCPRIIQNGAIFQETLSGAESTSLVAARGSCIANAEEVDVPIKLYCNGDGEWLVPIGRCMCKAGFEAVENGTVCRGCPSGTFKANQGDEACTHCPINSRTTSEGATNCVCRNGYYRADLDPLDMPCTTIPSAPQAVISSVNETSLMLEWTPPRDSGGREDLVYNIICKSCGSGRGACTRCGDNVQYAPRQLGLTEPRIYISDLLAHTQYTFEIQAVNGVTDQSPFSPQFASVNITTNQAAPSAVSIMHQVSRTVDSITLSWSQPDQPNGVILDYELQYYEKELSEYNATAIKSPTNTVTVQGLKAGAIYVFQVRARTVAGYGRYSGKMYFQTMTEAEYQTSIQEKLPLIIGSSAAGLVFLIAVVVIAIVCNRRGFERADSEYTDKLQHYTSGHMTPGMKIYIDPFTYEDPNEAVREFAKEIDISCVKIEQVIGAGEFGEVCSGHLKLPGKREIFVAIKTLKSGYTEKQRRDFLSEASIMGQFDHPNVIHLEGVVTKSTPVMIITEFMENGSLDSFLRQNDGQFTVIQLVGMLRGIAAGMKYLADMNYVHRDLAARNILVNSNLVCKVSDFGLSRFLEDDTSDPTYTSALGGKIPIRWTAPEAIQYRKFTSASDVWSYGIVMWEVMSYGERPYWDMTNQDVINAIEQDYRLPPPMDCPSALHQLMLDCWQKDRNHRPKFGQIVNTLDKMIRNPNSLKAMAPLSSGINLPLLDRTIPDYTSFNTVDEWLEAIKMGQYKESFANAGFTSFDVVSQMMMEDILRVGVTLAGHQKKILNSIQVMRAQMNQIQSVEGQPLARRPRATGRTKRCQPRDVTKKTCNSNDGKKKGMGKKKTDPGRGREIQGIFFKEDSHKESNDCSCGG
# [2] = biological target: T2, Ephrin type-B receptor 3 (Homo sapiens) (UniProt P54753); conditions: at 0.1 µM
# T2 sequence (whole entry): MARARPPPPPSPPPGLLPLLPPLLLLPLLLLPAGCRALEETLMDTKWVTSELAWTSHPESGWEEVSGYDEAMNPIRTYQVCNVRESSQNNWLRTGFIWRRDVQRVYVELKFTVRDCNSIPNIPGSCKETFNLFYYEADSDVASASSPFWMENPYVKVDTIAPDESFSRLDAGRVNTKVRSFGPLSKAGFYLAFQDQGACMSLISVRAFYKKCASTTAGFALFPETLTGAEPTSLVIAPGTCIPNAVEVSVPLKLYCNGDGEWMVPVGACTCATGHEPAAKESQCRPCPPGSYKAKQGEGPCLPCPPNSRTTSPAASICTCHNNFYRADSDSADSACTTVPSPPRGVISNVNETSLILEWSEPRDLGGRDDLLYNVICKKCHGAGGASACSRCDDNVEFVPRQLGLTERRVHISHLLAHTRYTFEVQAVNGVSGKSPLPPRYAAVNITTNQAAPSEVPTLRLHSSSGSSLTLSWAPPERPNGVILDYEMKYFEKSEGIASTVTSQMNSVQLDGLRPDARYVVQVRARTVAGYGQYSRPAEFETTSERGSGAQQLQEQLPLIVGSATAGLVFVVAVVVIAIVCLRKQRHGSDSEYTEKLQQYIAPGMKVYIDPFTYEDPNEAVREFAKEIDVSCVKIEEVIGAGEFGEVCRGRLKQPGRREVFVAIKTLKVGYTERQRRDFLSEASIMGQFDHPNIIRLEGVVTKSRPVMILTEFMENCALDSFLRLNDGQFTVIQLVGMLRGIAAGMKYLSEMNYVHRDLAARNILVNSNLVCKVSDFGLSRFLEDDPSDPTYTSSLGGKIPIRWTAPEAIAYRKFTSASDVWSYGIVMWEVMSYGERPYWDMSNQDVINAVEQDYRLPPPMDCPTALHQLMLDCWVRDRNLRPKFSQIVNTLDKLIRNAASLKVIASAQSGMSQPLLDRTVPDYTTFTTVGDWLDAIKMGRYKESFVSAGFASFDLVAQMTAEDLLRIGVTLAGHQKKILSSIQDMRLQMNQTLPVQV
# [3] = biological target: T2, Ephrin type-B receptor 3 (Homo sapiens); conditions: at 1 µM
# [4] = biological target: T3, Ephrin type-B receptor 4 (Homo sapiens) (UniProt P54760); conditions: at 0.1 µM
# T3 sequence (whole entry): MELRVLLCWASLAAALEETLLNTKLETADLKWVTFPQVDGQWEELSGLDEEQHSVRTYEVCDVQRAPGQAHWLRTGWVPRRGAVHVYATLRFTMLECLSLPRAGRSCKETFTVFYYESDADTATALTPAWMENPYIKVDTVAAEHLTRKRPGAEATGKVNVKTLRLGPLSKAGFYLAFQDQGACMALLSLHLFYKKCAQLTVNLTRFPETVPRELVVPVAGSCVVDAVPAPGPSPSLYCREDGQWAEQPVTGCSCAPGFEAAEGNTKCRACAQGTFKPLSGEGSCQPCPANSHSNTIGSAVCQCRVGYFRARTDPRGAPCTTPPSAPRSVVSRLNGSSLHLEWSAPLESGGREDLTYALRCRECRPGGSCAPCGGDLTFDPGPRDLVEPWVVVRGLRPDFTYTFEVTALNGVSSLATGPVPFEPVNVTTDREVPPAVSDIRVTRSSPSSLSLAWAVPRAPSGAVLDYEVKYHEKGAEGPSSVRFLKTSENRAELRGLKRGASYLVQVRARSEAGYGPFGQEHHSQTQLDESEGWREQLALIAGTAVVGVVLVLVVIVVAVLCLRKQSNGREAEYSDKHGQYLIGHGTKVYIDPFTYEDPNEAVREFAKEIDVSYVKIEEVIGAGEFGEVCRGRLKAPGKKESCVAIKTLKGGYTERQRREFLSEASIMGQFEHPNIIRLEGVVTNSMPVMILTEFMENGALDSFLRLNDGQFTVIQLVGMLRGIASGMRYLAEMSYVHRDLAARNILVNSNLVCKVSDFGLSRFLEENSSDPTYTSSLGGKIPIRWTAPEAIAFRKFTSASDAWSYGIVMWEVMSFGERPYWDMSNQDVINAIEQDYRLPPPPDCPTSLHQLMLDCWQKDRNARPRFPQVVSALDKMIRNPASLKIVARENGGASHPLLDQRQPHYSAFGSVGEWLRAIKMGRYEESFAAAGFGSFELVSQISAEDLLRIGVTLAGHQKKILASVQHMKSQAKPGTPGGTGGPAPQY
# [5] = biological target: T3, Ephrin type-B receptor 4 (Homo sapiens); conditions: at 1 µM
# [6] = biological target: Receptor tyrosine-protein kinase erbB-2 (Homo sapiens) (UniProt P04626); conditions: at 0.1 µM
# [7] = biological target: Receptor tyrosine-protein kinase erbB-2 (Homo sapiens) (UniProt P04626); conditions: at 1 µM
# [8] = biological target: Receptor tyrosine-protein kinase erbB-4 (Homo sapiens) (UniProt Q15303); conditions: at 0.1 µM
# [9] = biological target: Receptor tyrosine-protein kinase erbB-4 (Homo sapiens) (UniProt Q15303); conditions: at 1 µM
# [10] = biological target: Tyrosine-protein kinase Fer (Homo sapiens) (UniProt P16591); conditions: at 0.1 µM
# Chain of Tyrosine-protein kinase Fer (Homo sapiens) (P16591 whole entry, looked up): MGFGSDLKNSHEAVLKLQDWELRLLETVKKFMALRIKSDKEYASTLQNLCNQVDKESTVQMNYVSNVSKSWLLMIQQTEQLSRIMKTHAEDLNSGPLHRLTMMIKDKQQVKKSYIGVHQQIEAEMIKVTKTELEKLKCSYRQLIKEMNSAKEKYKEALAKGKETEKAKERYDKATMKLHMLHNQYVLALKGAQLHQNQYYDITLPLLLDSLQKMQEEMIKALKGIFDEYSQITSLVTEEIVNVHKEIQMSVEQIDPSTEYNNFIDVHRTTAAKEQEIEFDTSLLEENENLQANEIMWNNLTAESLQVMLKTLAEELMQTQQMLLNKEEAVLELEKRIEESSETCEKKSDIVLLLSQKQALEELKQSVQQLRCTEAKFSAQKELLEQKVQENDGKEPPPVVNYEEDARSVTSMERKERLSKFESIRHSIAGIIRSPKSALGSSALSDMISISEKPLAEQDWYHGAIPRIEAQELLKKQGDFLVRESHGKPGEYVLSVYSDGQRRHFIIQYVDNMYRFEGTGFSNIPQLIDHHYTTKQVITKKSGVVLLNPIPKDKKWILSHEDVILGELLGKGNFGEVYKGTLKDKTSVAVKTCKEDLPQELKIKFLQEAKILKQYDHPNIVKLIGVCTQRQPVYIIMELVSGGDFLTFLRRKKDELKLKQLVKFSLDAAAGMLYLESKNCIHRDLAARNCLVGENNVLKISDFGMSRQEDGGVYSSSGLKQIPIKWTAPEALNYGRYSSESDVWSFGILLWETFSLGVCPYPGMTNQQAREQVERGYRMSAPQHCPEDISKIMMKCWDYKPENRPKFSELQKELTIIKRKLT
# [11] = biological target: Tyrosine-protein kinase Fer (Homo sapiens) (UniProt P16591); conditions: at 1 µM
# [12] = biological target: Tyrosine-protein kinase Fes/Fps (Homo sapiens) (UniProt P07332); conditions: at 0.1 µM
# Chain of Tyrosine-protein kinase Fes/Fps (Homo sapiens) (P07332 whole entry): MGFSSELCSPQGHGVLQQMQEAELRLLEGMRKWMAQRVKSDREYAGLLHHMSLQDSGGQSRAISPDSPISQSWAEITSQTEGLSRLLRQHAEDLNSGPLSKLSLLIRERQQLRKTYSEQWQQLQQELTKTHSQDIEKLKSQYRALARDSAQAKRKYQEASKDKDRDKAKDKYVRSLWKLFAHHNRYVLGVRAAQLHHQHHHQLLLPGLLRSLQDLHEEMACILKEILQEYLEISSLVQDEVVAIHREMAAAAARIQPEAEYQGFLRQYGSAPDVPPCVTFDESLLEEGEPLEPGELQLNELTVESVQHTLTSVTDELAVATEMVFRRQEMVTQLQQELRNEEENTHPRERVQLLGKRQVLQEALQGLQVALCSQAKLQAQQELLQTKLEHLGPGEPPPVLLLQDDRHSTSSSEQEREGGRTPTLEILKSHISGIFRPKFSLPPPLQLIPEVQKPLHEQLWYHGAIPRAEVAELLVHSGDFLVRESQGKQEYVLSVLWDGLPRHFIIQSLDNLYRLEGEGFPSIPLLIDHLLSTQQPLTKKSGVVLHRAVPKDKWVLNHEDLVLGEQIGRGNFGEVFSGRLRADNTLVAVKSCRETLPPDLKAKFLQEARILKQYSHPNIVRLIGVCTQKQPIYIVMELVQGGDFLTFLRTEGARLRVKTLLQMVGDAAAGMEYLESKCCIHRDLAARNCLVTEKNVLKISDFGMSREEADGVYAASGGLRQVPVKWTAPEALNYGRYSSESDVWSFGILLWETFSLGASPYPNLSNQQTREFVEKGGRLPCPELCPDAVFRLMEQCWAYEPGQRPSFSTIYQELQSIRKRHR
# [13] = biological target: Tyrosine-protein kinase Fes/Fps (Homo sapiens) (UniProt P07332); conditions: at 1 µM
# [14] = biological target: Fibroblast growth factor receptor 1 (Homo sapiens) (UniProt P11362); conditions: at 0.1 µM
# Chain of Fibroblast growth factor receptor 1 (Homo sapiens) (P11362 22-822 limits assumed): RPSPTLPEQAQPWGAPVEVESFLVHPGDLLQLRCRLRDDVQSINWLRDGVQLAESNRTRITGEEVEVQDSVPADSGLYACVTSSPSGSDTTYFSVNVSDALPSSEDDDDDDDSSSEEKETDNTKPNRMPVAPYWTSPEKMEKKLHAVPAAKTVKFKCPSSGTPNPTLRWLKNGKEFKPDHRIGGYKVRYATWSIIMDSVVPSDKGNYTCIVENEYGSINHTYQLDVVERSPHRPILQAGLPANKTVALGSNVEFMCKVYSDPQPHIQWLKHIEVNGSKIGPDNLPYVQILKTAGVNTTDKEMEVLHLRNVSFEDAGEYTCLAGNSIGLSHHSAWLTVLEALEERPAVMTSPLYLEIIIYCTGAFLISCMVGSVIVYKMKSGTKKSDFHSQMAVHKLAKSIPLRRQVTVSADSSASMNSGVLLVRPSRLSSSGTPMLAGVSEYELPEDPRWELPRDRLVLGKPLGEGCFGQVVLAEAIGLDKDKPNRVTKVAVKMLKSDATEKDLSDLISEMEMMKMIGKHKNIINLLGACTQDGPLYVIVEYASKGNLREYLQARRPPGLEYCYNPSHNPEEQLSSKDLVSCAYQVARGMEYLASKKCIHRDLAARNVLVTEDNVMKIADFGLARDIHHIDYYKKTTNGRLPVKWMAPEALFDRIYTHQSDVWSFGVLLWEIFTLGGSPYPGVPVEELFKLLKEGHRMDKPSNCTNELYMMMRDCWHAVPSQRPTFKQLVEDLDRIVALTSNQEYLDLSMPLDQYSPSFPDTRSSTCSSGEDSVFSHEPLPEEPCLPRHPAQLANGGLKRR
# [15] = biological target: Fibroblast growth factor receptor 1 (Homo sapiens) (UniProt P11362); conditions: at 1 µM
# [16] = biological target: Fibroblast growth factor receptor 2 (Homo sapiens) (UniProt P21802); conditions: at 0.1 µM
# Chain of Fibroblast growth factor receptor 2 (Homo sapiens) (P21802 22-821 limits assumed): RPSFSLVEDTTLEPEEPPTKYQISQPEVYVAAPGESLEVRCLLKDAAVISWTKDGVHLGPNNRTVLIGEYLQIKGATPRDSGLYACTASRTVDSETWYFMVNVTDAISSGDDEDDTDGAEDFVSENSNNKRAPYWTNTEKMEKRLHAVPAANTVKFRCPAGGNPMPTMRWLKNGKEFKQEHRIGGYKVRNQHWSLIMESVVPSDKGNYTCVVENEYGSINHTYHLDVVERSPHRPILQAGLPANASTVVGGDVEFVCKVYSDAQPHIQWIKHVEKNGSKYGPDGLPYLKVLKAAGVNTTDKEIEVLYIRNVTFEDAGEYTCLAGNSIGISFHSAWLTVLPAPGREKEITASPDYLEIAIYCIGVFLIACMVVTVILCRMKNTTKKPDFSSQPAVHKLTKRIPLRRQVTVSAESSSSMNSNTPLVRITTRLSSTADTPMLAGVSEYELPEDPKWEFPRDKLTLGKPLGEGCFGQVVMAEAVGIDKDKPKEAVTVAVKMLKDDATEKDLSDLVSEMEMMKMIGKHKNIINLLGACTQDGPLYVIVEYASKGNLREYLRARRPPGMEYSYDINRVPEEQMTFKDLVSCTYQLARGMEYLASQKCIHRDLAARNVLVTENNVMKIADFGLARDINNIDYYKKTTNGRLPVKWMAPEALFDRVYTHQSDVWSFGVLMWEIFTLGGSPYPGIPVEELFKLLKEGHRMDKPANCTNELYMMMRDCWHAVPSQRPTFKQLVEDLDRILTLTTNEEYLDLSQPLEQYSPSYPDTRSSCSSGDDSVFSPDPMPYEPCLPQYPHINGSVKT
# [17] = biological target: Fibroblast growth factor receptor 2 (Homo sapiens) (UniProt P21802); conditions: at 1 µM
# [18] = biological target: Fibroblast growth factor receptor 3 (Homo sapiens) (UniProt P22607); conditions: at 0.1 µM
# Chain of Fibroblast growth factor receptor 3 (Homo sapiens) (P22607 23-806 limits assumed): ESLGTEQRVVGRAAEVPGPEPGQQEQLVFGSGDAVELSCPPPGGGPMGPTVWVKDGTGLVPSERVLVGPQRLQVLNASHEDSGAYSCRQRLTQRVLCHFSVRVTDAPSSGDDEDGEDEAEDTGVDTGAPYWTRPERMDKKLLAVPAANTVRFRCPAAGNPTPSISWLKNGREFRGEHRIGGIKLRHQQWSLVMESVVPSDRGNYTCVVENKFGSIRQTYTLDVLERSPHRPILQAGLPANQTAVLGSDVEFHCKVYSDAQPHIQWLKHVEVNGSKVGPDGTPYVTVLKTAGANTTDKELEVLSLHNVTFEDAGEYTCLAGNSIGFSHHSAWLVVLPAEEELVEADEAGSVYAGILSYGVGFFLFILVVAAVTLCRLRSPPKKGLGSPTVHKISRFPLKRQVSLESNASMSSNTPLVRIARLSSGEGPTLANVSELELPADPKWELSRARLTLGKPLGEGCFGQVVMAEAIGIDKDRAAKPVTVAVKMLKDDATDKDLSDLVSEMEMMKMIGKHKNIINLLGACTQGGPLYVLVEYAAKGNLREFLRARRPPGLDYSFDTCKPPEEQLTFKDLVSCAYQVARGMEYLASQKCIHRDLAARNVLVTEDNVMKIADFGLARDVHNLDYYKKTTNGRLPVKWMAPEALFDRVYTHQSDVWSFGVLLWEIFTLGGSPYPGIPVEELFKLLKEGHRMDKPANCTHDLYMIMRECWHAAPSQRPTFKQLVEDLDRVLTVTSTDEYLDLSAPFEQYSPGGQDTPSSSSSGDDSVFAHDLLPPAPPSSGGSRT
# [19] = biological target: Fibroblast growth factor receptor 3 (Homo sapiens) (UniProt P22607); conditions: at 1 µM
# [20] = biological target: Fibroblast growth factor receptor 4 (Homo sapiens) (UniProt P22455); conditions: at 0.1 µM;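 further: values are mean percent inhibition of FGFR4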
# Chain of Fibroblast growth factor receptor 4 (Homo sapiens) (P22455 22-802 limits assumed): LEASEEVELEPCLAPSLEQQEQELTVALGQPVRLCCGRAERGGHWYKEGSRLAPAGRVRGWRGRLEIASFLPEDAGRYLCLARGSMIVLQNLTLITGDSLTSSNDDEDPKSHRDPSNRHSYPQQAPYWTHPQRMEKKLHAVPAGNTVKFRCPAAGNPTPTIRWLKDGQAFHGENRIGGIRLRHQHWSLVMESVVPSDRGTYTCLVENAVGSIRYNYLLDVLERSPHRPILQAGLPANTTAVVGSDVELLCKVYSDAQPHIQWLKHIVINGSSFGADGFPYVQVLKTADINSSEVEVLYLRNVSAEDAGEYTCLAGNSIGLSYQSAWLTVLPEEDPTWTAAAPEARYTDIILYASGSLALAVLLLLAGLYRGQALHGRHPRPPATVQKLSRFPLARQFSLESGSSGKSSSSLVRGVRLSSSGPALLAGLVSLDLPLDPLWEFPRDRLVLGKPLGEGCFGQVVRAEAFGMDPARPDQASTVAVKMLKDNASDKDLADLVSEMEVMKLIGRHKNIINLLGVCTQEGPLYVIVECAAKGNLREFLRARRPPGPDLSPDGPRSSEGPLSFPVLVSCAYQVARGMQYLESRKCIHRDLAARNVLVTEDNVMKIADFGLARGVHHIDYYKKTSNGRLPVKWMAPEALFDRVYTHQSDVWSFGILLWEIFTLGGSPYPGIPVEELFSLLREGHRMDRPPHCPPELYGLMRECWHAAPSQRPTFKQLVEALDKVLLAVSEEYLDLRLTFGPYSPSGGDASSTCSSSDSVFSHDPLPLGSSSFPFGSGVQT
SMILES,inhibition [1],inhibition [2],inhibition [3],inhibition [4],inhibition [5],inhibition [6],inhibition [7],inhibition [8],inhibition [9],inhibition [10],inhibition [11],inhibition [12],inhibition [13],inhibition [14],inhibition [15],inhibition [16],inhibition [17],inhibition [18],inhibition [19],inhibition [20]
Nc1nonc1-c1nc2cnccc2n1C1CCCCC1,-8.8%,-1.43%,-4.08%,-3.41%,-1.63%,-3.46%,-1.33%,-5.14%,-5.19%,-1.75%,1.83%,-2.28%,-1.92%,-7.32%,-4.22%,-6.69%,-0.47%,-2.79%,-2.23%,-1.75%
COc1cc(C=NNc2ncnc3c2cnn3Cc2ccccc2)ccc1O,9.74%,-7.53%,-0.1%,4.81%,7.15%,-6.92%,-3.2%,–,–,3.46%,4.33%,-4.54%,-3.75%,-3.93%,-5.25%,-7.09%,-2.01%,-3.23%,-2.85%,-3.36%
NC(=O)c1sc(-n2cnc3cc(C(F)(F)F)ccc32)cc1OCc1ccccc1Br,4.29%,1.68%,3.79%,0.19%,1.65%,3.19%,4.72%,5.4%,14.4%,2.82%,6.44%,2.76%,1.99%,-2.05%,1.74%,2.24%,–,1.69%,2.38%,2.01%
COc1cc2c(cc1Nc1nc(Nc3ccsc3C(N)=O)c3cc[nH]c3n1)N(C(=O)CN(C)C)CCC2,5.1%,0.25%,1.02%,-2.11%,1.55%,-0.5%,1.76%,8.03%,35.3%,79.7%,81.6%,77.9%,86.8%,-0.88%,-1.8%,1.41%,0.97%,0.66%,2.61%,-1.12%
COc1cccc(-n2ncc3c(N/N=C/c4ccncc4)ncnc32)c1,30.4%,4.72%,3.82%,3.92%,13.7%,0.91%,5.53%,9.63%,20.9%,4.97%,11.7%,3.38%,5.85%,4.8%,8.02%,4.98%,14.5%,7.39%,11.9%,1.99%
Cc1cc(-c2ccco2)cc(C)c1/C=C/c1cncc(-c2nn[nH]n2)c1,3.46%,0.39%,4.16%,0.18%,2.02%,3.01%,3.5%,2.03%,15.7%,4.17%,7.85%,1.75%,1.63%,-0.88%,2.5%,1.69%,1.54%,-0.36%,3.17%,1.4%
CCn1c(-c2nonc2N)nc2c(C#CCN)ncc(OCCCN)c21,-5.25%,-7.45%,1.18%,-2.64%,-2.62%,-3.17%,3.87%,-7.51%,2.14%,5.14%,6.76%,-1.95%,-1.62%,-2.75%,2.12%,-1.49%,0.4%,-4.55%,-3.83%,-2.34%

# — ChEMBL document CHEMBL1961873, “Compounds: GSK PKIS; Assays: Nanosyn kinase panel” (2012)
